Measurements reported in PMC5540273 (PLoS ONE, 2017).

Columns and labels:
Conditions in all cases: concentration: 1 μM, replicates: in singlicate; n = 1
[1] = system: T1, RSK1(Kin.Dom.2-C-terminal)
T1 construct: gene RPS6KA1

[2] = system: T2, RSK2(Kin.Dom.1-N-terminal)
T2 construct: gene RPS6KA3

[3] = system: T3, RSK2(Kin.Dom.2-C-terminal)
T3 construct: gene RPS6KA3

[4] = system: T4, RSK3(Kin.Dom.1-N-terminal)
T4 construct: gene RPS6KA2

[5] = system: T5, RSK3(Kin.Dom.2-C-terminal)
T5 construct: gene RPS6KA2

[6] = system: T6, RSK4(Kin.Dom.1-N-terminal)
T6 construct: gene RPS6KA6

[7] = system: T7, RSK4(Kin.Dom.2-C-terminal)
T7 construct: gene RPS6KA6

S6K1 = system: S6K1
SBK1 = system: SBK1
SGK2 = system: SGK2
SGK3 = system: SGK3
SGK = system: SGK
SIK2 = system: SIK2
SIK = system: SIK
SLK = system: SLK
SNARK = system: T8, SNARK
T8 construct: gene NUAK2

SNRK = system: SNRK
SRC = system: SRC
SRMS = system: SRMS
SRPK1 = system: SRPK1
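Also: KINOMEscan kinase panel screen.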

| Structure (SMILES) | %Inh [1] [%] | %Inh [2] [%] | %Inh [3] [%] | %Inh [4] [%] | %Inh [5] [%] | %Inh [6] [%] | %Inh [7] [%] | %Inh (S6K1) [%] | %Inh (SBK1) [%] | %Inh (SGK2) [%] | %Inh (SGK3) [%] | %Inh (SGK) [%] | %Inh (SIK2) [%] | %Inh (SIK) [%] | %Inh (SLK) [%] | %Inh (SNARK) [%] | %Inh (SNRK) [%] | %Inh (SRC) [%] | %Inh (SRMS) [%] | %Inh (SRPK1) [%] |
| --- | --- | --- | --- | --- | --- | --- | --- | --- | --- | --- | --- | --- | --- | --- | --- | --- | --- | --- | --- | --- |
| Fc1ccc(-c2nc[nH]c2-c2ccncc2)cc1 [SB-217360] | 47 | 34 | 4 | 0 | 6 | 16 | 87 | 8 | 0 | 0 | 7 | 0 | 0 | 0 | 32 | 0 | 0 | 0 | 34 | 0 |
| Cc1ccccc1-c1cc(-c2c[nH]nc2-c2ccccn2)ccn1 [GW680061] | 14 | 10 | 15 | 2 | 0 | 0 | 22 | 2 | 0 | 0 | 0 | 0 | 0 | 0 | 0 | 1 | 0 | 0 | 0 | 0 |
| Cc1ccc(-c2nc(Nc3ccncc3)c3ccccc3n2)s1 [GSK189015] | 18 | 7 | 21 | 3 | 12 | 0 | 28 | 0 | 4 | 4 | 47 | 5 | 16 | 0 | 9 | 74 | 3 | 13 | 3 | 38 |
| CC(C)c1cc(-c2ccc3c(N)n[nH]c3c2)nc(N)n1 [GSK2250882] | 0 | 18 | 0 | 0 | 5 | 0 | 17 | 0 | 16 | 0 | 4 | 0 | 0 | 0 | 14 | 0 | 0 | 0 | 8 | 60 |
| CNC(=O)c1ccc(C)c(-n2c(C)cc(OCc3ccc(F)cc3F)c(Br)c2=O)c1 | 0 | 0 | 0 | 10 | 0 | 0 | 0 | 0 | 0 | 0 | 0 | 0 | 0 | 0 | 0 | 0 | 0 | 0 | 0 | 14 |
| Cc1nccc(-c2c(-c3ccc(F)cc3)ncn2CCCN2CCOCC2)n1.Cl [SB-282975] | 5 | 29 | 44 | 9 | 0 | 22 | 6 | 9 | 29 | 27 | 39 | 27 | 0 | 27 | 32 | 42 | 2 | 26 | 0 | 19 |
| Cc1ccc(NC(=O)Nc2ccccc2)cc1-c1ccc(C(=O)Nc2ccncc2)cc1 [GSK1398471] | 10 | 0 | 1 | 3 | 7 | 0 | 6 | 0 | 5 | 0 | 10 | 0 | 0 | 6 | 13 | 4 | 0 | 20 | 0 | 33 |
| Nc1cccc(-c2ccc3c(N)n[nH]c3c2)n1 [GSK2192730] | 21 | 3 | 0 | 6 | 19 | 0 | 17 | 7 | 2 | 6 | 34 | 2 | 0 | 0 | 0 | 19 | 0 | 0 | 0 | 33 |
| Cn1cncc1C(=O)NC1CCN(c2ccnc(Nc3ccc(F)cc3)n2)C1 (centres unmarked) [GSK1379717] | 12 | 5 | 0 | 0 | 12 | 0 | 15 | 7 | 16 | 7 | 0 | 14 | 0 | 0 | 0 | 0 | 0 | 0 | 0 | 100 |
| O=C(Nc1n[nH]c2nc(-c3cccs3)c(Br)cc12)C1CC1 [SB-735297] | 0 | 22 | 0 | 0 | 0 | 98.9 | 20 | 22 | 11 | 27 | 15 | 26 | 0 | 0 | 7 | 10 | 0 | 0 | 5 | 22 |
| CC(=O)c1c(C)c2cnc(Nc3ccc(N4CCNCC4)cn3)nc2n(C2CCCC2)c1=O | 0 | 0 | 0 | 0 | 0 | 0 | 1 | 0 | 0 | 0 | 5 | 0 | 10 | 0 | 0 | 0 | 8 | 0 | 0 | 32 |
| Nc1ncnc2occ(-c3ccc4c(c3)CCN4C(=O)Cc3cc(F)ccc3F)c12 [GSK2645446] | 0 | 0 | 7 | 0 | 16 | 0 | 15 | 0 | 10 | 0 | 1 | 0 | 0 | 0 | 5 | 7 | 0 | 0 | 0 | 16 |
| NS(=O)(=O)c1cccc(N/C=C2\C(=O)Nc3ccc(S(=O)(=O)Cc4c(Cl)cccc4Cl)cc32)c1 [GSK398099] | 100 | 6 | 0 | 10 | 0 | 0 | 2 | 0 | 21 | 8 | 5 | 0 | 0 | 0 | 15 | 0 | 0 | 0 | 0 | 19 |
| COc1cccc(NC(=O)Nc2ccc(C)c(-c3ccc(C(=O)Nc4ccncc4)cc3)c2)c1 [GSK1398474] | 0 | 0 | 0 | 7 | 19 | 0 | 22 | 18 | 8 | 0 | 11 | 0 | 0 | 10 | 7 | 13 | 3 | 31 | 0 | 31 |
| O=C(Nc1n[nH]c2nc(-c3ccco3)c(Br)cc12)C1CCN(Cc2ccccc2)C1.O=C(O)[C@H](O)[C@@H](O)C(=O)O (centres unmarked) [SB-742034] | 0 | 35 | 0 | 6 | 0 | 16 | 12 | 23 | 19 | 27 | 24 | 18 | 9 | 52 | 8 | 11 | 0 | 0 | 17 | 28 |
| CS(=O)(=O)Cc1ccc(Nc2nccc(-c3c(-c4cccc(NC(=O)C5CCCCC5)c4)nn4ncccc34)n2)cc1 [GSK350559] | 33 | 13 | 11 | 12 | 0 | 17 | 9 | 24 | 34 | 40 | 0 | 46 | 0 | 0 | 53 | 7 | 16 | 30 | 3 | 29 |

| Structure (SMILES) | %Inh [1] [%] | %Inh [2] [%] | %Inh [3] [%] | %Inh [4] [%] | %Inh [5] [%] | %Inh [6] [%] | %Inh [7] [%] | %Inh (S6K1) [%] | %Inh (SBK1) [%] | %Inh (SGK2) [%] | %Inh (SGK3) [%] | %Inh (SGK) [%] | %Inh (SIK2) [%] | %Inh (SIK) [%] | %Inh (SLK) [%] | %Inh (SNARK) [%] | %Inh (SNRK) [%] | %Inh (SRC) [%] | %Inh (SRMS) [%] | %Inh (SRPK1) [%] |
| --- | --- | --- | --- | --- | --- | --- | --- | --- | --- | --- | --- | --- | --- | --- | --- | --- | --- | --- | --- | --- |
| CC(C)c1ccc(O)cc1Nc1ccnc2ccc(C(F)(F)F)cc12 [GW482059] | 0 | 0 | 10 | 0 | 7 | 0 | 0 | 0 | 5 | 0 | 4 | 7 | 0 | 0 | 9 | 3 | 0 | 14 | 0 | 35 |
| COc1cc2ncnc(Nc3cccc(Br)c3)c2cc1OC.Cl [GI230329] | 11 | 11 | 5 | 0 | 0 | 0 | 15 | 0 | 16 | 2 | 0 | 22 | 0 | 0 | 65 | 3 | 23 | 20 | 21 | 34 |
| O=C(Nc1n[nH]c2cc(-c3ccsc3)ccc12)C1CC1 [SB-732932] | 19 | 27 | 0 | 71 | 16 | 29 | 24 | 13 | 44 | 4 | 26 | 6 | 0 | 4 | 0 | 29 | 15 | 0 | 13 | 45 |
| O=C1NC(=O)C(c2ccc(Cl)cc2)=C1Nc1cccc(Cl)c1 [SB-317651] | 0 | 23 | 0 | 18 | 23 | 0 | 13 | 36 | 0 | 6 | 0 | 0 | 0 | 0 | 14 | 0 | 0 | 2 | 0 | 0 |
| Cc1ccc(NC(=O)c2ccc(Cl)cc2)cc1-c1ccc(C(=O)Nc2ccncc2)cc1 [GSK1398467] | 0 | 4 | 2 | 8 | 22 | 0 | 10 | 7 | 0 | 0 | 0 | 0 | 0 | 0 | 19 | 0 | 0 | 0 | 0 | 13 |
| COc1ccc(Nc2nccc(N3CCC(NC(=O)c4cc5ccccc5s4)C3)n2)cc1 (centres unmarked) [GSK1379738] | 4 | 10 | 4 | 1 | 0 | 0 | 0 | 0 | 2 | 0 | 7 | 0 | 0 | 0 | 4 | 6 | 0 | 0 | 0 | 17 |
| Fc1ccc(-c2nn3cccc(F)c3c2-c2ccncc2)cc1 [GW475620] | 24 | 9 | 33 | 7 | 0 | 16 | 78 | 5 | 12 | 11 | 0 | 0 | 12 | 3 | 16 | 0 | 0 | 1 | 0 | 3 |
| FC(F)(F)c1ccccc1-c1cc(-c2c[nH]nc2-c2ccccn2)ccn1 [GW679396] | 13 | 0 | 0 | 6 | 0 | 0 | 22 | 0 | 13 | 0 | 1 | 0 | 0 | 0 | 15 | 0 | 0 | 0 | 0 | 3 |
| COc1ccc(Nc2nccc(-c3ccc(NC(=O)c4cc5cc(F)ccc5[nH]4)cc3)n2)cc1 [GSK1229496] | 36 | 0 | 20 | 0 | 0 | 20 | 6 | 1 | 17 | 0 | 1 | 0 | 0 | 0 | 0 | 0 | 0 | 0 | 7 | 10 |
| Cn1cncc1-c1cc2c(Nc3ccc(OCc4ccccc4)cc3)ncnc2cn1 [GW281179] | 0 | 0 | 0 | 3 | 0 | 0 | 9 | 3 | 36 | 10 | 0 | 4 | 0 | 0 | 19 | 0 | 0 | 0 | 0 | 18 |
| CNc1nc(-c2ccc3c(N)n[nH]c3c2)cc(N2C[C@@H](C(=O)Nc3ccccc3)CC[C@H]2C)n1 [GSK2298859] | 0 | 0 | 0 | 7 | 3 | 0 | 23 | 0 | 4 | 0 | 1 | 0 | 0 | 4 | 19 | 8 | 0 | 2 | 0 | 33 |
| Cc1cnc(N)c(/C=C/c2cncc(C(=O)NCCc3ccc(Cl)cc3Cl)c2)c1.Cl [GSK190937] | 0 | 0 | 2 | 0 | 0 | 0 | 20 | 0 | 19 | 0 | 0 | 0 | 0 | 0 | 0 | 0 | 0 | 0 | 24 | 24 |
| COc1ccc(-c2coc3ccc(-c4nnc(C)o4)cc23)cc1 | 4 | 0 | 0 | 0 | 8 | 22 | 15 | 0 | 0 | 0 | 0 | 0 | 3 | 0 | 5 | 0 | 0 | 20 | 0 | 9 |
| CNCc1ccc2nc(NC(=O)c3ccc(C(C)(C)C)cc3)cn2c1 | 8 | 32 | 37 | 1 | 0 | 27 | 7 | 17 | 27 | 12 | 31 | 2 | 4 | 3 | 0 | 34 | 20 | 3 | 0 | 33 |
| COc1cccc(C2=C(Nc3cc(Cl)c(O)c(Cl)c3)C(=O)NC2=O)c1 [SB-390767] | 0 | 11 | 37 | 0 | 0 | 0 | 0 | 20 | 0 | 11 | 0 | 0 | 0 | 0 | 13 | 0 | 0 | 0 | 0 | 11 |
